KCNH2 3.1 block: qHTS for Inhibitors of KCHN2 3.1: Mutant qHTS. Potassium voltage-gated channel subfamily H member 2, brain isoform KCNH2 3.1 (human). U2OS KCNH2 3.1, thallium flux FluxOr; active compounds read low. activity change, % (tested at about 1.8 µM). 0.95% of 340,000 active. AID 720553, 2013;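 active means maximum activity change below -70%; inconclusive means maximum activity change from -70% to -50%; inactive means maximum activity change above -50%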;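 further: thallium influx rate constant from kinetic fluorescence after stimulation buffer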
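Normalized rate constant (relative to positive and negative DMSO controls) derived from a 2 min kinetic fluorescence read after stimulation; U2OS cells expressing the 3.1 isoform via virus at 1.77 x 10^8 /mL.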
hERG WT inh: qHTS for Inhibitors of KCHN2 3.1: Wildtype qHTS; Voltage-gated inwardly rectifying potassium channel KCNH2 (Homo sapiens), Q12809; U2OS, BacMam KCNH2, thallium flux FluxOr; active compounds read low; activity change, % at 1.84 µM; 0.37% of 340,000 active; AID 720551, 2013;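 active means maximum activity change below -70%; inconclusive means maximum activity change between -70% and -50%; inactive means maximum activity change above -50%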
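U2OS cells transduced with wild-type KCNH2 virus are loaded with FluxOr dye for 45 min, and thallium flux is measured in kinetic reads before and after stimulation buffer. Rate constants are normalized to DMSO controls.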
Chronic BCR inh: qHTS Assay to Find Inhibitors of Chronic Active B-Cell Receptor Signaling; ABC-DLBCL IkBa-CBG/CBR reporter, luminescence ratio, 4 h; AID 493014, 2011; Potency, µM (top dose mostly 46.1 µM), actives largely listed as inhibitors; 0.05% of 340,000 active; active means well fitted inhibition curve with a large enough effect in the signal ratio, with a control signal flat, not every such curve was filed as active; inconclusive means small, poorly fitted or top-dose-only effect, or effect the other way, or a change in a side signal; the % refers to the signal ratio
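TMD8 ABC-DLBCL cells carrying doxycycline-inducible green luciferase fused to IkappaBalpha plus unfused red luciferase were exposed to compounds (up to 46 uM) for 4 hrs at 37C. Activity came from the overlap-corrected green/red luminescence ratio.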
ALOX12 inh: Primary qHTS assay for inhibitors of human arachidonate 12S-lipoxygenase (ALOX12): Round 2; purified 12hLO, xylenol orange hydroperoxide absorbance; Potency, µM (top dose mostly 108 µM), hits mostly inhibitors; 1.1% of 580,000 active; active means well fitted inhibition curve with a large enough effect; inconclusive means small, poorly fitted or top-dose-only effect, or another doubt; inactive means no such curve, though single readings can be large or run the other way
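Purified human 12hLO (150 nM final) in 25 mM Hepes, 0.01% Triton X-100, pH 7.0 was preincubated 15 min at room temperature with compound. Then 40 uM arachidonic acid was added, 30 min. Hydroperoxide was read by Fe-XO absorbance ratio 573/405 nm.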
ClpP mod: qHTS Assay for Activators of ClpP; ATP-dependent Clp protease proteolytic subunit (Bacillus subtilis (strain 168)), P80244; purified B. subtilis ClpP, FRET peptide cleavage, 20 min; Potency, µM (doses to about 57.5 µM); 1.9% of 340,000 active; AID 651965, 2013; active means well fitted falling curve with a large enough effect; inconclusive means small, poorly fitted or top-dose-only effect; inactive means no such curve, though single readings can be large or run the other way; further: the source files actives as falling curves though it sought activators and does not explain the sign; nearly all actives have a fitted effect of over 65% in size
Target sequence (P80244 whole entry, looked up): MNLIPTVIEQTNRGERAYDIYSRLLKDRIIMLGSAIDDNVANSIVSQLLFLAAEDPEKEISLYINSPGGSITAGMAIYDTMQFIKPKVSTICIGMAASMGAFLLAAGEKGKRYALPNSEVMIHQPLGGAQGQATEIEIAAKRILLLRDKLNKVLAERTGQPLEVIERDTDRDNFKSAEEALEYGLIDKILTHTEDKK
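ClpP 10 microg/mL final, pH 8 Tris/KCl buffer with BSA, glycerol, Tween-20; compound pinned in; FRET-FV substrate; RT 20 min; Ex320/Em430; ΔFRET vs ADEP 5.8 microM, DMSO, no enzyme.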
LDHA inh: qHTS assay for inhibitors of human lactate dehydrogenase; L-lactate dehydrogenase A chain (Homo sapiens), P00338; purified LDHA, NADH/diaphorase-resazurin fluorescence; active compounds read low; activity change, % (values are at about 110 or 230 µM); 0.15% of 480,000 active; AID 1347041, 2019; in the data active means activity change below about -30%; inconclusive means mostly about -25% to -30%
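Remaining NADH was detected by diaphorase (0.133 mg/mL) converting 37 µM resazurin to fluorescent resorufin, read at 0 and 20 minutes. The preceding 5-minute room-temperature reaction used 2 nM LDHA, 0.2 mM sodium pyruvate and 0.06 mM NADH at pH 7.4.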
Hits are given with their value; 0 = inactive; ? = inconclusive; - = no result given; ! = not confirmed by another sample. Only some compounds are listed: those with a hit (about 3% of all), similar ones and a draw of the others.

SMILES | KCNH2 3.1 block | hERG WT inh | Chronic BCR inh | ALOX12 inh | ClpP mod | LDHA inh
COc1ccc(C(=O)OCC(=O)Nc2c(C(C)C)cccc2C(C)C)c(OC)c1OC | - | - | - | 0 | - | 0
COc1ccc(C2CC(c3cccs3)=NN2C(=O)CSc2nc3ccccc3s2)cc1 (stereo not given) | 0 | 0 | 0 | 0 | ? | 0
Cn1nnnc1SCSc1nnnn1C | 0 | 0 | 0 | 0 | 0 | 0
CCCOc1ccccc1C(=O)Nc1cccc(-c2nc3ccccc3o2)c1 | - | - | - | 0 | - | 0
Cc1cccc(N/N=C/c2ccc(Br)cc2)c1 | - | - | - | ? | - | 0
COc1ccc2nc(C[C@@H]3C[C@@H](C(C)C)[C@H](CNC4CCCCC4)C=C3C)[nH]c2c1 | - | - | - | 0 | - | -
C=CCNC(=O)N1CCCC(N2CCN(c3ccccc3OC)CC2)C1 (stereo not given) | 0 | 0 | 0 | 0 | 15.8µM | 0
Cc1cc(C)nc(N/N=C/C(Cl)=C/c2ccccc2)n1 | -83 | 0 | ? | 0 | 0 | 0
Nc1c(C(=O)N2CCOCC2)sc2nc(N3CCOCC3)c3c(c12)CCCC3 | 0 | 0 | ? | 39.8µM | 0 | 0
COc1ccc(CNC(=O)C2(CC3CC(c4ccccc4)=NO3)CCN(C(=O)CCCCCBr)CC2)cc1 (stereo not given) | -133.0 | -112.5 | - | 0 | 0 | 0
COc1ccc(Nc2nc(C)cc(-c3cc(-c4ccccc4)on3)n2)cc1 | 0 | 0 | - | 0 | 28.2µM | 0
O=C(Nc1ccccc1C(F)(F)F)C12CC3CC(CC(Cl)(C3)C1)C2 | - | - | - | 0 | - | 0
COc1ccc(-n2nc(C)c([C@@H]3C=C[C@@H](NS(=O)(=O)c4cccs4)C3)c2C)cc1 | - | - | - | 0 | - | -
Cc1ccc2nc(Cl)c3cc(C(=O)N(CCN(C)C)Cc4ccco4)sc3c2c1 | 0 | 0 | 0 | 0 | 25µM | 0
COc1ccccc1CNC(=O)c1cc2cccc3c2n1CC(C)S3 (stereo not given) | - | - | - | 0 | 31.6µM | 0
Cc1c(-c2cccc(Cl)c2)nc2ccccc2c1C(=O)NC1CCCCCC1 | - | - | - | ? | - | 0
Cc1cn2nc(C(=O)Nc3ccc(C(=O)N4CCCC4)cc3)cc2c(=O)[nH]1 | - | - | - | 0 | - | -
Cc1cc2nn(-c3cccc4ccccc34)nc2cc1N | 0 | 0 | 0 | ? | 0 | 0
Cc1ccc(C)c(S(=O)(=O)Nc2ccccc2C(=O)Nc2ccc(S(=O)(=O)Nc3ncccn3)cc2)c1 | 0 | 0 | 0 | 0 | 25µM | 0
c1csc(-c2ncc3ccccn23)c1 | 0 | 0 | 0 | 0 | 32µM | 0
Cc1cc(N2CCN(c3ccccc3Cl)CC2)n2cc(-c3ccccc3)nc2n1 | 0 | 0 | 0 | 0 | 14.1µM | 0
COc1ccc(OC)c(S(=O)(=O)Nc2ccc(-c3ccc(N4CCC(C)CC4)nn3)cc2)c1 | - | - | - | 8.91µM | - | 0
O=C(NCc1ccco1)c1ccc2c(=O)n(Cc3ccco3)c(SCC(=O)N3CCCC3)nc2c1 | 0 | 0 | ? | 0 | 0 | 0
O=S(=O)(c1ccc2nc(N3CCN(c4ccccc4)CC3)ccc2c1)N1CCCC1 | - | - | - | 3.55µM | - | 0
OCCN(CCO)c1nc(N2CCCCC2)c2nc(N(CCO)CCO)nc(N3CCCCC3)c2n1 | 0 | 0 | ? | 45µM! | 0 | 0
SMILES | KCNH2 3.1 block | hERG WT inh | Chronic BCR inh | ALOX12 inh | ClpP mod | LDHA inh
CC(C)C1N(C(=O)N(C)C)CCN1S(=O)(=O)c1ccccc1 (stereo not given) | -141 | 0 | 0 | 0 | - | 0
Cc1cc(Br)cn2c(Cc3ccsc3)c(C(C)(C)C)nc12 | - | - | - | 35µM | 0 | 0
O=C(NC1CCCCC1)C(c1ccccc1F)n1c(=O)c(-c2ccco2)nc2ccccc21 (stereo not given) | - | - | - | ? | 0 | 0
Cc1cc(C)n(CCc2nnc(Nc3ccn(Cc4ccccc4Cl)n3)s2)n1 | - | - | - | ? | - | 0
N#Cc1nc(/C=C/c2ccccc2Cl)oc1N1CCN(C(=O)c2ccco2)CC1 | - | - | - | ? | - | 0
O=C(Nc1ccc(F)cc1)N(CCCN1CCOCC1)Cc1cc2cc3c(cc2[nH]c1=O)OCCO3 | 0 | 0 | ? | 0 | 25µM | 0
CC(C)CCCNC(=O)c1cn(C)c2ccccc12 | - | - | - | 0 | - | 0
CN(C)C(CNC(=O)c1cc(-c2ccco2)nc2ccccc12)c1ccccc1 (stereo not given) | 0 | 0 | 0 | 10µM | - | 0
N#Cc1nc(-c2ccc(F)cc2)oc1NCCc1ccc(F)cc1 | - | - | - | 0 | - | 0
COc1ccc(/C=C(/C#N)C(=O)Nc2cc(C)ccc2C)cc1C(=O)O | 0 | 0 | ? | 0 | 25µM | 0
CC(=O)C1=C(c2ccccc2)NC(=S)NC1c1cc(Cl)c(OC(C)C)c(Cl)c1 (stereo not given) | 0 | 0 | ? | 28µM | 0 | 0
O=c1[nH]c2cc3c(cc2cc1CN(CCO)S(=O)(=O)c1ccccc1Cl)OCCO3 | 0 | 0 | 0 | 0 | 28µM | 0
O=C(NCCCNC(=O)C1CCCCC1)C1CCCCC1 | - | - | - | 0 | - | 0
Cc1c2c(=O)n(-c3ccc(Cl)cc3)[nH]c2cc(=O)n1Cc1ccc(F)cc1 | - | - | - | 0 | - | 0
CCOC(=O)C(CCc1ccccn1)c1ccccc1 (stereo not given) | 0 | 0 | - | 0 | 7.9µM | 0
Cc1ccccc1N1CCN(CCC(=O)Nc2ccc(F)cc2)CC1 | 0 | 0 | 0 | 18µM | 0 | 0
Cc1ccc(-c2cc3c(=O)n(CCNC(=O)c4cccc5[nH]ccc45)ccn3n2)cc1C | - | - | - | 0 | - | -
COc1cccc(C(=O)COC(=O)C2C3CC4C(OC(=O)C42)C3Br)c1 (stereo not given) | - | - | - | ? | - | 0
Cc1cc(NC(=O)CSc2nc3ccccc3c(=O)n2Cc2ccccc2)no1 | 0 | 0 | 0 | 0 | 0 | 0
CCOc1ccc(NC(=O)c2ncoc2-c2cccc(Cl)c2)cc1 | - | - | - | 0 | - | 0
Nc1c2c(nc3ccccc13)N(C1CCCCC1)CC2 | 0 | 0 | 0 | ? | 14µM | 0
S=C(NCCNc1c(Cl)c(Cl)c(Cl)c(Cl)c1Cl)Nc1ccccc1 | - | - | - | 12.6µM | - | 0

Source: PubChem (National Center for Advancing Translational Sciences (NCATS))
